This passage reports outcome results from PubChem BioAssay AID720697 (Broad Institute, 2013).

The nature of this test: general mammalian cell viability loss – inhibitor set, cherry-pick, set 2, cytotoxicity control for miR-122 modulator project, dose response (AID 720697).

Each structure is given as a SMILES string. Results with a measured potency or affinity are listed apart. Inconclusive results are not listed. Active and inactive are the calls of the source.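 The calls were made as follows: active = signal loss with fitted half-maximal concentration at or below twice the top valid tested dose in every test run; inconclusive = runs disagree, flat 30 to 70% signal loss, or poor fit; inactive = all runs flat, opposite direction, or potency beyond limit.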

Consider `COc1ccc(C2SCC(=O)Nc3c2c(=O)[nH]n3C2CCCCCC2)cc1` (configuration not stated), for which the result was inactive.
Next, `COc1ccc2c(c1)c(CCN)c(C)n2Cc1ccccc1`: “inactive”.
